Coupling enz: inhibits coupling enzyme system, counter-screen for aldolase hits; coupling enzyme system counterscreen, AmpLite Red fluorescence; actives 0.67% (n = 290,000); activity change, negative = inhibition, % at 58.2 µM, hits read low; in the data active = activity change below about -30%
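Counterscreen lacking aldolase: glyceraldehyde-3-phosphate coupling-enzyme reagent preincubated 10 min at RT with compound (at 57.5 uM final), then substrate/coupling system with AmpLite Red added; fluorescence read at 525/598 nm after 20 min RT.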
KDM4E inh: JMJD2E (human) inhibition; AID 2147; Potency, µM (series often up to 57.1 µM), most hits filed as inhibitors; JMJD2E catalytic domain, FDH-coupled NADH fluorescence (FDH is formaldehyde dehydrogenase); actives 1.6% (n = 230,000); active = well fitted inhibition curve with a large enough effect, not every such curve was filed as active; inconclusive = small, poorly fitted or top-dose-only effect, or another doubt; inactive = no such curve, though single readings can be large or run the other way; also: nearly all actives have a fitted effect of over 50% in size
Target sequence (B2RXH2 1-337 limits assumed): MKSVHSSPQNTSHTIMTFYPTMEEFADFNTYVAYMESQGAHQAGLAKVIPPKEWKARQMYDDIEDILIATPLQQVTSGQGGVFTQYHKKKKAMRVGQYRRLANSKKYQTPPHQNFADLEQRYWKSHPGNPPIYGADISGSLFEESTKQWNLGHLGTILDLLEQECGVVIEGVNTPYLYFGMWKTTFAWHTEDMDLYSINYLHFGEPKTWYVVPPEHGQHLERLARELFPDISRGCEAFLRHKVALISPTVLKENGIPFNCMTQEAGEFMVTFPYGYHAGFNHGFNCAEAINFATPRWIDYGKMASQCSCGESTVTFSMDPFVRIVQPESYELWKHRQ
Sfp PPTase inh: blocks B. subtilis Sfp PPTase activity. Biochemical Sfp PPTase activity, qHTS. Potency, µM, usual class: inhibitors. actives 3.5% (n = 310,000). Q9F4F7;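 also: the enzyme is Sfp with the accession as filed and its product quenches rhodamine fluorescence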
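Sfp 15 nM + cpd, 15 min RT; start w/ rhodamine-CoA 5 uM, BHQ-2-YbbR 12.5 uM (final); 50 mM Hepes pH 7.6, 10 mM MgCl2, 0.01% NP-40, 0.01% BSA; read 525/598 nm at 0 and 30 min.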
NPSR antagonist: blocks cAMP signaling of the human neuropeptide S receptor; CHO-NPSR cells, cAMP TR-FRET, antagonist mode; Q6W5P4; actives 1% (n = 220,000); AID 1461; Potency, µM (series often up to 38.3 µM), most hits filed as inhibitors; also: nearly all actives have a fitted effect of over 50% in size
Target sequence (Q6W5P4 whole entry, looked up): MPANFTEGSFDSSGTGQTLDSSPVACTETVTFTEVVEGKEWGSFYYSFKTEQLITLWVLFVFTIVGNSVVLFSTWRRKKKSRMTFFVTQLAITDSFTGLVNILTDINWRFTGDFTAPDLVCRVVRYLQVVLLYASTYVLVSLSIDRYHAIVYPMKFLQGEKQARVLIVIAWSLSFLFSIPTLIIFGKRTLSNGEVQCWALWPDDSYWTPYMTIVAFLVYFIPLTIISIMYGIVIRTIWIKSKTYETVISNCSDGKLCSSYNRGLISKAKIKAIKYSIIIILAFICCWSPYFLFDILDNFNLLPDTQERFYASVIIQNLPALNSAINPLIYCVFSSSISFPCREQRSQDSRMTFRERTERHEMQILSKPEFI
RGS12 GoLoco inh: inhibitors of human Gai1-RGS12 GoLoco interaction (red fluorophore) | AID 880 | Potency, µM (doses to about 61.6 µM), most hits filed as inhibitors | Gai1:RGS12 GoLoco peptide FP, rhodamine, 10 min | actives 0.44% (n = 230,000) | P63096; active = well fitted inhibition curve with a large enough effect, not every such curve was filed as active; inactive = no such curve, though single readings can be large or run the other way; also: nearly all actives have a fitted effect of over 30% in size
ALDH1A1 inh: ALDH1A1 (human) enzyme inhibition; AID 1030; P00352; Potency, µM (doses to about 75.3 µM), hits mostly inhibitors; Purified ALDH1A1, NADH fluorescence, propionaldehyde substrate; actives 7.3% (n = 220,000); active = well fitted inhibition curve with a large enough effect, not every such curve was filed as active; inconclusive = small, poorly fitted or top-dose-only effect, or another doubt; inactive = no such curve, though single readings can be large or run the other way
A number is an active result; i = inactive; ? = inconclusive; nt = no result given; [ ] = remark or other dose. Compounds with a hit are over-represented: about 8.5% of the library has one in this group of screens. Unless noted, calls follow the shape of the dose curve; as a rule, active = well fitted curve in the direction sought with a large enough effect; inconclusive = small, poorly fitted or top-dose-only effect, or another doubt; inactive = no such curve, though single readings can be large; an effect the other way counts as inactive or inconclusive.

SMILES | Coupling enz | KDM4E inh | Sfp PPTase inh | NPSR antagonist | RGS12 GoLoco inh | ALDH1A1 inh
CC(Nc1ccc(N2CCOCC2)cc1)C(=O)N1c2ccccc2CC1C (stereo not given) | i | i | 10µM | i | i | ?
CC(=O)Nc1ccc(C2=NNC(=Nc3cccc(S(=O)(=O)N(C)C)c3)SC2)cc1 | i | ? | 12.6µM | i | i | ?
Cc1ccsc1/C=N/NC(=O)Cn1cnc2ccccc21 | i | i | i | i | i | ?
COc1cc(/C=N/N2CCN(Cc3ccccc3)CC2)cc(OC)c1OC(C)=O | i | nt | i | nt | nt | nt
COc1ccc(/C=N/NC(=O)c2cccc([N+](=O)[O-])c2)cc1OS(=O)(=O)c1ccc(C)cc1 | i | i | i | i | i | 13µM
Cc1cccc(NC(=S)NCc2ccccc2Cl)c1C | i | nt | i | nt | nt | nt
O=C(CSc1n[nH]c(-c2ccccc2)n1)c1ccc(O)c(O)c1 | i | 28µM | i | ? | i | i
Cc1ccc(-c2n[nH]c(=S)n2/N=C/c2c(C)[nH]n(-c3ccccc3)c2=O)cc1 | i | ? | 50.1µM | i | i | i
Cc1cc(/C=N/NC(N)=S)c(C)n1-c1ccc(Br)cc1 | i | ? | i | i | i | 16µM
COc1ccc(C2c3[nH]c4ccccc4c3CCN2Cc2cccn2-c2ncccn2)cc1C (stereo not given) | i | i | 56µM | ? | i | ?
O=C(COC(=O)c1cnccn1)c1ccc2c(c1)CCCC2 | i | i | i | i | i | 28.2µM
Cc1c(C#N)c(NC(=O)CCl)n(Cc2cccs2)c1C | i | i | i | i | i | ?
COc1ccc(CCNC(=O)CCCN2C(=O)c3ccccc3C2=O)cc1 | i | i | i | i | i | 14µM
O=C(c1ccc(-c2ccc(Cl)cc2)o1)N1CCN(c2ccc([N+](=O)[O-])cc2Cl)CC1 | i | i | i | i | i | 3.2µM
CCCCc1nc(N2CCN(C(=O)c3ccco3)CC2)c(C#N)c2c1CCCC2 | nt | nt | 45µM | nt | nt | nt
O=C(COC(=O)c1ccc(CNS(=O)(=O)c2ccc(F)c(Cl)c2)cc1)NCC1CCCCC1 | i | i | i | i | i | i
COc1ccc(CN2CCCC(C(=O)N3CCCCC3)C2)c(OC)c1 (stereo not given) | i | nt | i | nt | nt | nt
COc1ccccc1-c1c(C)nn2c(N3CCCCCC3)cc(C)nc12 | i | ? | i | 10µM | i | i
c1ccc(Nc2nnc(-c3cccnc3)s2)cc1 | i | nt | i | nt | nt | nt
c1ccc(-c2ccccc2OCCOCCN2CCc3ccccc3C2)cc1 | i | i | i | i | i | i
CC(C)c1ccc(-n2cnn(-c3ncccc3[N+](=O)[O-])c2=O)cc1 | i | i | i | i | i | 14.1µM
CCOc1ccc(N(CC(=O)NC2CC2)S(=O)(=O)c2ccc(C)cc2)cc1 | i | nt | i | nt | nt | nt
Cc1cccc(NC2CCCCC2NS(=O)(=O)c2ccccc2)c1 (stereo not given) | i | nt | i | nt | nt | nt
COc1ccccc1-c1ccc2ncnc(N3CCOCC3)c2c1 | i | nt | i | nt | i | ?
CN(C(=O)c1cccc(NC(=O)c2cccs2)c1)c1ccccc1 | nt | nt | i | nt | nt | nt
SMILES | Coupling enz | KDM4E inh | Sfp PPTase inh | NPSR antagonist | RGS12 GoLoco inh | ALDH1A1 inh
CCOC(=O)C(NC(=O)Nc1ccc(O)cc1)(c1ccccc1)C(F)(F)F (stereo not given) | -39 | i | i | i | i | i
CN(Cc1ccccc1)C1CC(=O)N(c2ccc(C(=O)O)cc2)C1=O (stereo not given) | i | i | i | i | i | 28.2µM
CN(C)S(=O)(=O)c1ccc(C(=O)Nc2nc(-c3cc4ccccc4o3)cs2)cc1 | i | ? | i | i | i | i
O=C(c1ccc2nc(N3CCCCC3)sc2c1)N1CCN(c2ccccn2)CC1 | i | ? | i | i | i | 28µM
Cc1ccc(-c2csc3ncnc(SCC(=O)NCc4ccc5c(c4)OCO5)c23)cc1 | i | i | i | i | i | i
CCOC(=O)C1=CC(OC(CC)CC)C(NC(C)=O)C(N)C1 (stereo not given) | i | i | i | nt | 32µM | i
Cn1c(OCc2ccco2)nc2c1c(=O)n(Cc1ccc(Cl)c(Cl)c1)c(=O)n2C | i | i | i | i | i | 25.1µM
O=C(Cc1ccccc1F)Nc1nc(-c2ccc(F)c(F)c2)cs1 | i | nt | i | nt | nt | nt
CC(C)(C)CN1CCNC(=O)C1CC(=O)N1CCC(C(=O)N2CCOCC2)CC1 (stereo not given) | i | ? | i | i | i | i
N#C/C(=C/c1ccc(C(=O)O)cc1)C(=O)Nc1ccccc1 | i | i | ? | i | i | i
Cc1ccc(/C=N/Nc2nc(C(C)(C)C)cs2)o1 | i | i | 50µM | i | i | ?
Cc1ccc(Cn2nc(C)c(NC(=O)CCCn3nc([N+](=O)[O-])c(Cl)c3C)c2C)cc1 | i | i | i | i | i | ?
COc1ccc([C@@H]2[C@@H]3C(=O)N(C(C)(C)C)C(=O)[C@@H]3[C@]3(CC(C)C)C(=O)N(c4cccc(Br)c4)C(=O)N23)cc1 | i | nt | i | nt | nt | nt
COC(=O)c1sccc1NC(=S)N1CC(C)CC(C)C1 (stereo not given) | i | i | i | ? | i | 7.9µM
CC(c1ccncn1)N(C)Cc1nc(-c2ccc(C(F)(F)F)cc2)no1 (stereo not given) | i | i | i | i | i | i
CCn1cc(C(=O)OCC(=O)c2cc(C)n(-c3ccc(OC(F)F)cc3)c2C)c(=O)c2ccc(C)nc21 | i | i | i | i | i | 10µM
CCN(CC)CCn1c(=S)[nH]c2cc(C(=O)NCc3ccccc3Cl)ccc2c1=O | i | nt | i | nt | nt | nt
CCOc1ccc(-n2nc3ccc(NC(=O)c4ccc5c(c4)OCCO5)cc3n2)cc1 | i | ? | i | 10µM | i | ?
CN(C)S(=O)(=O)c1cc(NC(=O)CN2CCCc3ccccc32)ccc1Cl | i | ? | i | i | i | 8.9µM
Cc1cccc(N2CCN(CC(O)COCc3cccs3)CC2)c1C (stereo not given) | i | i | i | i | nt | i
Cc1nc(SC2CC(=O)N(c3ccccc3)C2=O)n[nH]1 (stereo not given) | i | i | 16µM | i | i | 0.35µM
CN(Cc1ccccc1NS(=O)(=O)c1ccc2ccccc2c1)C1CCCCC1 | i | i | i | i | i | ?
CCN(CC)C(=O)C1CCCN(c2ccc([N+](=O)[O-])cc2)C1 (stereo not given) | i | i | i | i | i | 20µM
Cc1ccc(NC(=S)NNC(=O)c2nn(C)cc2Cl)cc1 | i | 20µM | i | i | i | i
Cn1c(-c2sccc2OCc2ccc(Cl)cc2Cl)n[nH]c1=S | i | ? | i | i | i | 32µM
SMILES | Coupling enz | KDM4E inh | Sfp PPTase inh | NPSR antagonist | RGS12 GoLoco inh | ALDH1A1 inh
FC(F)(F)c1cccc(-c2ccn3ncnc3n2)c1 | i | ? | i | i | i | ?
Oc1ccccc1C1CCCCC1c1ccccc1 (stereo not given) | i | nt | i | nt | nt | nt
CC(C)[C@@H](OCc1ccccc1)[C@H](C)/C=N\OC[C@@H](O)[C@@H]1O[C@@H]2OC(C)(C)O[C@@H]2[C@H]1O | i | nt | i | nt | nt | i[13.5 µM]
Cc1c(N(C(=O)c2ccccn2)C2(C(=O)NC3CCCC3)CCCCC2)c(=O)n(-c2ccccc2)n1C | i | i | i | i | i | i
COc1ccc(C(C(=O)NC2CCCC2)N(Cc2cccnc2)C(=O)c2snc(C(N)=O)c2N)cc1OC (stereo not given) | i | nt | i | nt | nt | nt
Cc1nc2ccccc2nc1SCC(=O)c1ccccc1 | i | i | 45µM | i | i | 22µM
